Experimental data as given in ChEMBL document CHEMBL4513146, “CO-ADD screening of Karazin Kharkiv National University (Ukraine) compounds”.
Measured potencies and affinities stand elsewhere.

What was measured:
Klebsiella pneumoniae = conditions: Concentration 32 ug.mL-1;; ASSAY_TEST Inhibition of Bacterial Growth; detection method Absorption (OD600); MEDIA CAMHB; plate type 384well; NBS; CORNING #3640; time 18 hr
Candida albicans = conditions: Concentration 32 ug.mL-1; ASSAY_TEST Inhibition of Fungal Growth; detection method Absorption (OD530)
Cryptococcus neoformans = conditions: Concentration 32 ug.mL-1; ASSAY_TEST Inhibition of Fungal Growth; detection method Resazurin; Absorption (OD600-OD570); plate type 384well; NBS; CORNING #3640

Compound	Inhibition (Klebsiella pneumoniae) [%]	Inhibition (Candida albicans) [%]	Inhibition (Cryptococcus neoformans) [%]
CC1CC(C)CN(c2nccn3c(=O)n(CC(=O)Nc4cccc(C(F)(F)F)c4)nc23)C1 (centres undefined)	12.34	1.5	-9.37
CCCN(C)c1nccn2c(=O)n(CC(=O)Nc3ccc(OC)c(Cl)c3)nc12	9.65	7.19	-3.69
COc1ccc(-c2cc3c4nnc(CCC(=O)NCc5ccc(OC)cc5OC)n4ccn3n2)cc1	15.27	2.37	-17.34
COc1cccc(-n2ccn3c(SCc4ccc(Cl)cc4)nnc3c2=O)c1	9.45	2.03	-6.31
COC(=O)c1cccc(NC(=O)Cn2nc3c(N4CCCCCC4)nccn3c2=O)c1	3.15	2.05	-12.46
Cc1cc(C)c(NC(=O)CSc2nnc3c4cc(-c5ccccc5)nn4ccn23)c(C)c1	10.34	10.47	-13.87
Cc1ccc(Oc2nccn3c(=O)n(CC(=O)Nc4cccc(Cl)c4)nc23)cc1	2.02	5.47	-14.56
CCOc1ccc(-n2ccn3c(SCC(=O)c4ccc(OC)cc4)nnc3c2=O)cc1	12.65	0.38	-12.6
COc1ccc(NC(=O)CSc2nnc3c(=O)n(-c4cccc(OC)c4)ccn23)cc1	5.61	2.12	-13.19
COc1ccc(C)cc1NC(=O)CSc1nc2ccccc2n2cnnc12	9.24	2.39	-3.58
CCOc1ccc(-n2ccn3c(SCC(=O)c4c(C)[nH]c5ccccc45)nnc3c2=O)cc1	3.78	2.22	-13.8
COc1ccc(-c2cc3c4nnc(SCC(=O)Nc5ccc(C)c(F)c5)n4ccn3n2)cc1	1.13	19.06	-5.86
Cc1ccc(CNC(=O)Cn2nc3c(Sc4ccc(C)cc4C)nccn3c2=O)cc1	3.93	2.64	-16.78
CC(C)Cn1c(=O)c2sccc2n2c(=O)n(CC(N)=O)nc12	-1.97	-1.59	-19.03
COc1ccccc1-n1ccn2c(=O)n(Cc3ccc(F)cc3Cl)nc2c1=O	1.73	3.67	-6.11
COc1cc(NC(=O)CSc2nnc3c(=O)n(-c4cccc(F)c4)ccn23)cc(OC)c1	4.95	13.47	-8.34
O=C(Cn1nc2nc(Nc3ccc(F)cc3)ccn2c1=O)NCc1ccc(F)cc1Cl	11.65	1.62	-8.71
CC(=O)c1ccc(NC(=O)Cn2nc3ccc(-c4ccc(C)cc4)nn3c2=O)cc1	11.92	4.12	-11.07
O=S(=O)(c1ccc2nncn2c1)N(Cc1ccc(Cl)cc1)c1ccc2c(c1)OCO2	8.29	2.29	-11.3
CC(C)CCNC(=O)Cn1nc2n(CC(C)C)c(=O)c3sccc3n2c1=O	9.99	-0.63	-16.87
Cc1ccc(-c2cc3c4nnc(CCC(=O)NCCCc5ccccc5)n4ccn3n2)cc1C	12.56	-0.09	-29.9
Cc1ccc(NC(=O)Cn2nc3c(Oc4ccccc4)nccn3c2=O)c(Br)c1	-5.15	0.27	-6.15
CCCCn1c(=O)c2sccc2n2c(=O)n(CC(=O)c3ccc(OC)cc3)nc12	1.02	4.16	-36.83
CC(C)c1nnc2c(SCC(=O)Nc3ccccc3Br)nc3ccccc3n12	12.82	4.2	-6.3
CCc1ccc(N(Cc2cc(F)cc(F)c2)S(=O)(=O)c2cccn3c(C)nnc23)cc1	2.59	0.73	-2.77
O=C(Cn1nc2ccc(Sc3cccc(F)c3)nn2c1=O)Nc1ccc(Cl)cc1	-0.35	14.09	-7.49
COc1ccc(OC)c(NC(=O)Cn2nc3ccc(-c4ccc(C)cc4)nn3c2=O)c1	1.76	0.83	-12.04
CCCCOc1ccc(-c2cc3c4nnc(SCC(=O)Nc5cccc(C)c5C)n4ccn3n2)cc1	1.05	-0.05	-18.62
